Measurements taken from PubChem BioAssay (NCI).
Compounds without any hit were thinned out: in the full panel of roughly 83,000, 20% have a hit.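 Results are percent growth after 48 hours of single-concentration exposure. 100 means growth as in untreated cells, lower positive values show inhibition; negative values down to -100 show cell death.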 Calls of active or inactive are those of the source. How the source made its calls: active means growth percent below 10; inactive means the rest.

What follows are compounds tested on HL-60(TB) leukemia (assay: NCI-60 one-dose screen, 48 h (100 = growth as untreated, 0 = no growth, -100 = all killed)). Conditions: 10 µM unless noted.

Row | SMILES | growth
1 | COc1cc2ncnc(Nc3ccc(C(=O)/C=C/c4ccc(C(F)(F)F)cc4F)cc3)c2cc1OC | 85.9% (inactive)
2 | C[N+](C)(CCCCCC[N+](C)(C)C1c2ccccc2-c2ccccc21)C1c2ccccc2-c2ccccc21 | 85.7% (inactive)
3 | Cc1cc(N2CCSCC2)nc(NC2CCCC(Nc3ccnc4cc(Cl)ccc34)C2)n1 (stereo not given) | -68.7% (active)
4 | COc1ccc(C2Nc3nc(SC)nc(N)c3N=C3c4ccccc4CCC32)cc1 (stereo not given) | 71.1% (inactive)
5 | CCO/C=N/C1=C(C#N)C(c2ccc(F)cc2)c2sc3c(F)cccc3c2O1 (stereo not given) | 6.35% (active)
6 | O=C1NC(=O)C(=Cc2cn(Cc3ccccn3)c3ccccc23)C(=O)N1 | 101% (inactive)
7 | N#Cc1c(C#N)c(SSc2c(C#N)c(C#N)c(N)n2-c2ccccc2)n(-c2ccccc2)c1N | 99.2% (inactive)
8 | O=[N+]([O-])c1ccc(Oc2ccccc2Cl)c([N+](=O)[O-])c1 | -1.82% (active)
9 | O=C(NCCCl)Nc1nccnc1OCc1ccc(F)cc1 | -18.9% (active)
10 | Cc1nn(-c2ccc(Cl)cc2)c(=O)n1CCN1CCOCC1 | 105% (inactive)
11 | Cc1[nH]n(C(N)=S)c(=O)c1N=Nc1ccc(F)c(Cl)c1 | 90.6% (inactive)
12 | CCC(=C(c1ccc(OCCN(CC)CC)cc1)c1ccc(OCCN(CC)CC)cc1)c1ccc(Cl)cc1 | -51.6% (active)
13 | CCOc1ccc(/C=C/C(=O)c2ccccc2)cc1 | 70.3% (inactive)
14 | COc1cc(-c2cc(-c3ccc(Nc4nc(Nc5ccc(Cl)cc5)nc(Nc5ccc(Cl)cc5)n4)cc3)no2)cc(OC)c1OC | -68.2% (active)
15 | O=C1C(c2c(O)[nH]c3ncccc23)=Nc2ccccc21 | 173% (inactive)
16 | c1ccc2cc3c(Nc4ccc(N5CCOCC5)cc4)ccnc3cc2c1 | 99.1% (inactive)
17 | Cc1ccc(C(=O)c2ccc(CC(=O)N/N=C/c3cccc(O)c3O)n2C)cc1 | 4.13% (active)
18 | [O-]/[N+](=C\c1ccccc1)CC1(O)CCCCC1 | 98.5% (inactive)
19 | CCC12CCC3c4ccc(O)cc4CCC3C1CC(O)C2O (stereo not given) | 63.1% (inactive)
20 | CCN(CC)c1ccc(/C=C/C2=[N+](C)c3ccccc3C2(C)C)cc1 | 11.3% (inactive)

Row | SMILES | growth
21 | COC12C=C/C(=C(/C(=O)OCCSc3ccnn3C)C(=O)CCCCCCCCC3(OC)C=C/C(=C(/C(=O)OCCSc4ccnn4C)C(=O)CCCCCCCC1)O3)O2 | -6.91% (active)
22 | c1coc(CNc2c3ccccc3nc3ccccc23)c1 | 93% (inactive)
23 | COc1ccc(C(C)=O)cc1N1C(=O)C2C(C1=O)C1(c3ccccc3)C(=O)C2(c2ccccc2)C(c2ccc(C)cc2)=C1c1ccc(C)cc1 (stereo not given) | 17.1% (inactive)
24 | O=C1NC(=O)/C(=C\c2ccccc2)C2=C1CCCC2 | -33.3% (active)
25 | Nc1c(CNCc2nnn(Cc3ccccc3)c2N)nnn1Cc1ccccc1 | 103% (inactive)
26 | O=C(N/N=C/c1ccc([N+](=O)[O-])cc1)c1ccc2nc(-c3ccc(Cl)cc3)[nH]c2c1 | 6.58% (active)
27 | CCN(CCO)CCNc1ccc(C)c2sc3cc(OC)ccc3c(=O)c12 | 67.5% (inactive)
28 | COc1ccccc1/C=C1\Oc2cc(OCCN3CCC(Cc4ccccc4)CC3)ccc2C1=O | 97.1% (inactive)
29 | COc1ccc(F)c(F)c1C(=O)c1cnc(NC2CCN(S(C)(=O)=O)CC2)nc1N | -32.2% (active)
30 | OC(CSc1ccccc1)CN1CCN(c2cccc(Cl)c2)CC1 (stereo not given) | 85.7% (inactive)
31 | CC1CCC(C(C)(C)[N+](C)(C)C)CC1 (stereo not given) | 104% (inactive)
32 | CCCCCCNC(=O)Oc1ccc(/C(=C(/CC)Cc2ccccc2)c2ccc(OCCCN(C)C)cc2)cc1 | 64.2% (inactive)
33 | COc1ccc(C2CCCCC2=O)cc1 (stereo not given) | 122% (inactive)
34 | N=C(N)N=Nc1ccc(NN=C(N)N)cc1 | 101% (inactive)
35 | COc1ccc(S(=O)(=O)NCCNc2nccc(-c3c(-c4cccc([N+](=O)[O-])c4)nc4sccn34)n2)cc1 | 110% (inactive)
36 | COc1cc(/C=C(/c2ccccc2)[N+](=O)[O-])c(OC)c2c1OCO2 | -23% (active)
37 | [Ag].[Ag].[NH-]S(=O)(=O)c1ccc(N=Nc2cc(N=Nc3ccc(S([NH-])(=O)=O)cc3)c3c(NC(=O)C(Cl)Cl)cccc3c2OC(=O)C(Cl)Cl)cc1.[c-]1nccs1.[c-]1nccs1 | 44.2% (inactive)
38 | CS(=O)(=O)c1ccc(Cl)c([N+](=O)[O-])c1 | 14% (inactive)
39 | O=C(NNC(=S)Nc1ccccc1)c1ccccn1 | -6.25% (active)
40 | COc1nc(N)nc2c1ncn2C1OC(CO)CC1O (stereo not given) | 98.9% (inactive)
